Source: PubChem BioAssay
Active and inactive are the calls of the source. Unless noted, no rule for the calls is given here.

How the values were obtained:
[1] = tested on: Wnt5a (protein binding on small-molecule microarray); experiment: Wnt5a binders on small-molecule microarray, primary screen, biophysical, 635/667 nm fluorescence (AID 1142); details: 635 nm fluorescence, higher = more signal;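 also: fluorescence read at 667 nm with signal to noise per printed feature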
[2] = cell viability in Huh7 cells, primary screen, cytotoxicity control for HCV replication inhibitor project, CellTiter-Glo luminescence, basal, 48 h (AID 1143); details: Huh7 HCV replicon, higher = more signal, called active from +8 up or from −8 down;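 also: Huh7 hepatoma cells carrying a hepatitis C replication reporter with no stimulus; test concentration not given here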
[3] = P. aeruginosa biofilm formation inhibitors, primary screen, PAO1 strain, BacTiter-Glo luminescence, LB-PBS (AID 1144); details: 12 h, higher = more signal
[4] = CREB reporter modulators without forskolin, primary screen, cell-based, PC12, CRE-LacZ reporter, unstimulated (AID 1145); details: no forskolin, luminescence, 4.5 h, higher = more signal, called active from +8 up or from −8 down
[5] = CREB reporter modulators under forskolin, primary screen, cell-based, PC12, CRE-LacZ reporter, forskolin-stimulated (AID 1146); details: luminescence, 4.5 h, higher = more signal, called active from +8 up or from −8 down;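 also: PC12 cells with 6xCRE LacZ reporter stimulated by forskolin 10 µM; beta-galactosidase reporter signal reflecting CREB driven transcription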
[6] = molecular target: Streptavidin (Streptomyces avidinii) (UniProt P22629); experiment: streptavidin binders on small-molecule microarray, primary screen, artefact control for SMM compound annotation, biophysical, 635/667 nm fluorescence (AID 1147); details: streptavidin binding, higher = more signal;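 also: signal reflects streptavidin binding to arrayed compounds as a control protein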
[7] = small-molecule binders of probe aInhba, primary screen, biochemical, small-molecule microarray, 635/667 nm fluorescence (AID 1148); details: higher = more signal;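 also: score merges 667nm spot fluorescence with signal-to-noise for antibody binding to printed compounds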
Torsin-1A (Homo sapiens) [8] = molecular target: Torsin-1A (Homo sapiens) (UniProt O14656); experiment: torsin A binders from cell lysate, primary screen, small-molecule microarray, wild-type, 635/667 nm (AID 1149); details: COS7 hTOR1A-WT lysate, 635 nm fluorescence, higher = more signal
Torsin-1A (Homo sapiens) [9] = molecular target: Torsin-1A (Homo sapiens) (UniProt O14656); experiment: small-molecule binders of mutant TOR1A in lysate, primary screen, cell lysate, small-molecule microarray, COS7 lysate, 635/667 nm fluorescence (AID 1150); details: COS7 hTOR1A mutant lysate, 635 nm fluorescence, higher = more signal;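 also: score pools 667 nm emission and signal to noise measuring lysate protein binding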
[10] = tested on: Sonic hedgehog protein (Shh); experiment: small-molecule binders of Shh protein, primary screen, biochemical, small-molecule microarray, 635/667 nm fluorescence (AID 1151); details: small-molecule microarray binding, 635 nm fluorescence; higher = more signal;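 also: Shh protein binding to compounds spotted on small-molecule microarray slides; score combines spot fluorescence intensity with signal-to-noise across triplicate slides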
[11] = E. coli DRC41 culture turbidity changes, primary screen, E. coli filamentation inducer project, strain DRC41, OD650, 48 h (AID 1152);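 also: E. coli MC1000 strain DRC41 lacking acrAB efflux pump and sulA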; details: E. coli DRC41 (acrAB sulA), higher = more signal, called active from +8 up or from −8 down
[12] = small-molecule binders of probe aLefty1, primary screen, biochemical, small-molecule microarray, 635/667 nm fluorescence (AID 1153); details: higher = more signal;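 also: score merges spot fluorescence with signal-to-noise ratio from the scanned slide images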
[13] = PSAC antagonists in infected red cells, primary screen, cell-based, P. falciparum Indochina, OD700, 1 h (AID 1154); details: P. falciparum Indochina infected RBC osmotic lysis, higher = more signal, called active from +8 up or from −8 down
[14] = PSAC antagonists in infected red cells, primary screen, cell-based, P. falciparum Indochina, OD700, 2 h (AID 1155);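 also: lysis reports solute entry through the parasite surface anion channel PSAC; channel blockers reduce lysis of infected cells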; details: P. falciparum Indochina infected erythrocytes, osmotic lysis OD700; higher = more signal, called active from +8 up or from −8 down
[15] = osmotic lysis modulators in infected erythrocytes, primary screen, PSAC antagonist project, cell-based, P. falciparum Indochina, OD700, 3 h (AID 1156); details: higher = more signal, called active from +8 up or from −8 down
[16] = PSAC antagonists in infected red cells, primary screen, cell-based, P. falciparum Indochina, OD700, 18 h (AID 1157); details: P. falciparum Indochina infected erythrocytes, osmotic lysis OD700, 18 h; higher = more signal, called active from +8 up or from −8 down
[17] = modulators of S6 phosphorylation in cells, primary screen, cell-based, A549, cytoblot, luminescence, serum-stimulated (AID 1158); details: A549 phospho-S6 cytoblot, 5 h, higher = more signal;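 also: serum-stimulated A549 lung adenocarcinoma cells; signal is phosphorylated S6 detected by cytoblot immunostaining with HRP secondary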
[18] = molecular target: NADPH oxidase 2 (Homo sapiens) (UniProt P04839); experiment: NOX2-dependent H2O2 signal modulators, primary screen, NOX inhibitor project, cell-based, HEK293-NOX2, PMA-stimulated, Amplex Red fluorescence (AID 1159); details: 45 min, higher = more signal, called active from +8 up or from −8 down; also: test concentration not given here
[19] = molecular target: NADPH oxidase 4 (Homo sapiens) (UniProt Q9NPH5); experiment: NOX4-dependent H2O2 signal modulators, primary screen, NOX inhibitor project, cell-based, HEK293-NOX4, tetracycline-induced, Amplex Red fluorescence (AID 1160); details: 45 min, higher = more signal, called active from +8 up or from −8 down
[20] = molecular target: NADPH oxidase 5 (Homo sapiens) (UniProt Q96PH1); experiment: NOX5-dependent H2O2 signal modulators, primary screen, NOX inhibitor project, cell-based, HEK293-NOX5, Amplex Red fluorescence (AID 1161); details: HEK293-NOX5, ionomycin, 45 min, higher = more signal
NADPH oxidase 5 (Homo sapiens), sequence (Q96PH1 whole entry, looked up): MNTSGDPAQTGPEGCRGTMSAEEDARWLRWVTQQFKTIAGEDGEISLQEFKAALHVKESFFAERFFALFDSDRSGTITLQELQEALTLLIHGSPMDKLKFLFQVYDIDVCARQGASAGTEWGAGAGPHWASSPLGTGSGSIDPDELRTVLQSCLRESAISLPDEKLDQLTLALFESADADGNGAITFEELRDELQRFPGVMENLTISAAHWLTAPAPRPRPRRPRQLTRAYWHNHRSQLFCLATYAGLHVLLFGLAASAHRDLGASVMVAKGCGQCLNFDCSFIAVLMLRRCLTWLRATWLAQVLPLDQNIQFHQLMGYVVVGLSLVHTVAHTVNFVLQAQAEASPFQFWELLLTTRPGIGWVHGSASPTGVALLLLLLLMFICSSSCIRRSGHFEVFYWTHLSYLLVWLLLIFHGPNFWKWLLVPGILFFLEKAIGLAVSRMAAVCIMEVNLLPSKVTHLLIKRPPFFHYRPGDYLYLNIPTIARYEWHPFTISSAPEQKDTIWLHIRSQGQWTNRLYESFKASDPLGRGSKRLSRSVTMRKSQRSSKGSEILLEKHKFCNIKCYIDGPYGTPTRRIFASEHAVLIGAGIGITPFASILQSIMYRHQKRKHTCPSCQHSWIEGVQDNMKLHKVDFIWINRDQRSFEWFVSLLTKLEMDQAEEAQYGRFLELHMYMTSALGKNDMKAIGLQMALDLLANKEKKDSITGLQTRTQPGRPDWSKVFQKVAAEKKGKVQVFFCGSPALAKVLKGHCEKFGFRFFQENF

NADPH oxidase 4 (Homo sapiens), sequence (Q9NPH5 whole entry, looked up): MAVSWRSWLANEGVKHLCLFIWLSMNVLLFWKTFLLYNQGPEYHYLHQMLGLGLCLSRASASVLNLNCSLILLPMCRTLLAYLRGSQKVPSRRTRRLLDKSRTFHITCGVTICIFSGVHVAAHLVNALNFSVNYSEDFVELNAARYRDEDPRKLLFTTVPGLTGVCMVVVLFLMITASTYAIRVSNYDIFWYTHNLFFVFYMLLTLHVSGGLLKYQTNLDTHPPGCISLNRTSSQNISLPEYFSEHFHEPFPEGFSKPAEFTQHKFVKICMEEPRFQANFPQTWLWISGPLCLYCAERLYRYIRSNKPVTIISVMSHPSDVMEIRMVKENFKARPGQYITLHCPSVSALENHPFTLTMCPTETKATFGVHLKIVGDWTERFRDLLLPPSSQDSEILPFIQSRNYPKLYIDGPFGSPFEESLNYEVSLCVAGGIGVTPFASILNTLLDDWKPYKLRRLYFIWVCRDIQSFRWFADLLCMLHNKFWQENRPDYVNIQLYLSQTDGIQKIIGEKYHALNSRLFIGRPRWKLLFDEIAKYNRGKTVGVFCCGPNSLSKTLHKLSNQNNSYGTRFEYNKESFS
Torsin-1A (Homo sapiens), sequence (O14656 whole entry, looked up): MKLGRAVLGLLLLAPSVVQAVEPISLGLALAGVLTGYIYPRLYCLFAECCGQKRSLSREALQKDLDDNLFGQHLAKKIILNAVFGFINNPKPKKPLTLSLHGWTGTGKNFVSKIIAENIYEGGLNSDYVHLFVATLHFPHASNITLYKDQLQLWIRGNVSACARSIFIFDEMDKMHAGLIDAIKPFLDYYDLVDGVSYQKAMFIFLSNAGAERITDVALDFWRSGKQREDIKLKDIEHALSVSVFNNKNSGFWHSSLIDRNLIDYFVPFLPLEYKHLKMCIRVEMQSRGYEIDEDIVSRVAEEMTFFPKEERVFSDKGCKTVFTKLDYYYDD
Streptavidin (Streptomyces avidinii), sequence (P22629 whole entry, looked up): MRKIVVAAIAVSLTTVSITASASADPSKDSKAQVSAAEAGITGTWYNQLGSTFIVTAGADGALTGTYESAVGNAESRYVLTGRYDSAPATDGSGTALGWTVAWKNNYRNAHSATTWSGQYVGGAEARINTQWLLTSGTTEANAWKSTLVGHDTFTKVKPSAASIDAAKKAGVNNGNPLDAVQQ
NADPH oxidase 2 (Homo sapiens), sequence (P04839 whole entry, looked up): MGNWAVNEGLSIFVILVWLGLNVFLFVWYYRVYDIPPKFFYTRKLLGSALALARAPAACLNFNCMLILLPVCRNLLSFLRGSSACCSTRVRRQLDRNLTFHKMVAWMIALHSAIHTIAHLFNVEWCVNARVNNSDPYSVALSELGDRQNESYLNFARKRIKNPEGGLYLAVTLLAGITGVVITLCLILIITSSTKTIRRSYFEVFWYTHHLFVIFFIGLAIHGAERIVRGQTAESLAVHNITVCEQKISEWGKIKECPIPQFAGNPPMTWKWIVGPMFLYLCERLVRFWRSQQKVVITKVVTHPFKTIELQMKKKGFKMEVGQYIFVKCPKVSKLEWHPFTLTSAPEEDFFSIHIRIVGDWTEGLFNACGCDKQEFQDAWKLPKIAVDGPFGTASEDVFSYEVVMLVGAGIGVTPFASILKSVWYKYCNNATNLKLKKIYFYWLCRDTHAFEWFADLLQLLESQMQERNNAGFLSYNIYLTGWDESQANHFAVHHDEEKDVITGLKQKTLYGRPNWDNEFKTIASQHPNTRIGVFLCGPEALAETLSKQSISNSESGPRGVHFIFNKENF

Structure (SMILES)	composite z-score [1]	z-score [2]	z-score [3]	z-score [4]	z-score [5]	composite z-score [6]	composite z-score [7]	composite z-score (Torsin-1A (Homo sapiens) [8])	composite z-score (Torsin-1A (Homo sapiens) [9])	composite z-score [10]	z-score [11]	composite z-score [12]	z-score [13]	z-score [14]	z-score [15]	z-score [16]	z-score [17]	z-score [18]	z-score [19]	z-score [20]
CCOC(=O)NN=C1C[C@@H](O)[C@@H](O)[C@@H]2[C@@H]3C(=O)N(c4cccc(Oc5ccccc5)c4)C(=O)[C@@H]3CC[C@@H]12	0.0449	-1.49 (inactive)	0.362 (inactive)	-0.201 (inactive)	-0.252 (inactive)	-0.343	-0.178	0.986	0.139	-0.438	-0.852 (inactive)	-0.0984	0.999 (inactive)	0.753 (inactive)	0.471 (inactive)	0.233 (inactive)	-0.142	0.361 (inactive)	-0.0548 (inactive)	-2.88
COC(=O)[C@@H]1CC[C@H](C)[C@@H](c2ccc(C)cc2)N1C(=O)c1ccc(C=NO[C@H](C)c2cn([C@H](CO)Cc3ccccc3)nn2)cc1	0.247	-0.63 (inactive)	0.0292 (inactive)	8.24 (active)	0.371 (inactive)	0.0407	0.288	0.278	0.277	0.682	-0.25 (inactive)	0.342	18.8 (active)	2.92 (inactive)	1.91 (inactive)	1.25 (inactive)	-0.0872	-0.0504 (inactive)	-0.591 (inactive)	-1.71
O=C1C[C@@H](O)[C@@H](O)[C@@H]2[C@@H]3C(=O)N(C[C@@H]4CCCO4)C(=O)[C@@H]3CC[C@@H]12	0.191	0.149 (inactive)	-0.213 (inactive)	0.246 (inactive)	0.287 (inactive)	0.622	0.0956	0.232	0.206	0.678	0.668 (inactive)	-0.284	0.786 (inactive)	-0.191 (inactive)	1 (inactive)	-0.0672 (inactive)	0.381	-1.38 (inactive)	0.529 (inactive)	0.624
CCOC(=O)C1=NO[C@]2(C=C(Br)C3(OCCCO3)[C@H]3O[C@H]32)C1	0.0562	0.974 (inactive)	0.892 (inactive)	-0.254 (inactive)	1.65 (inactive)	-0.468	-0.163	0.748	1.42	0.0095	0.209 (inactive)	-0.0075	-0.228 (inactive)	0.142 (inactive)	-0.348 (inactive)	0.0748 (inactive)	-0.428	1.18 (inactive)	0.492 (inactive)	0.12
CCOC(=O)[C@H](Cc1ccccc1)NC(=O)CCC1CC(OC(=O)NCc2cccc3ccccc23)CC2(CCCC(COC(=O)NCCC(C)C)O2)O1 (stereo not given in full)	-0.0404	0.0896 (inactive)	-0.863 (inactive)	-0.525 (inactive)	0.214 (inactive)	1.8	-0.231	1.5	-0.359	-0.226	0.165 (inactive)	-0.0733	15.9 (active)	1.95 (inactive)	-2.04 (inactive)	-0.492 (inactive)	0.255	1.59 (inactive)	1.24 (inactive)	0.101
CCOC(=O)[C@H](CC(C)C)NC(=O)CCC1CC(OC(=O)NCc2cccc3ccccc23)CC2(CCCC(COC(=O)NCCC(C)C)O2)O1 (stereo not given in full)	0.0463	-2.6 (inactive)	-1.52 (inactive)	0.563 (inactive)	-0.535 (inactive)	-0.589	-0.0736	-0.0418	0.185	0.784	-0.64 (inactive)	0.185	22.7 (active)	6.81 (inactive)	-0.861 (inactive)	0.78 (inactive)	2.49	0.902 (inactive)	0.777 (inactive)	0.389
O=C1[C@H]2[C@H]3[C@H](O)[C@H](O)CC(=NOCc4ccccc4)[C@@H]3CC[C@H]2C(=O)N1c1ccc(F)cc1F	-0.0167	-1.69 (inactive)	-1 (inactive)	-0.469 (inactive)	-0.445 (inactive)	0.0494	-0.104	-0.111	-0.153	0.068	-0.246 (inactive)	-0.391	1.17 (inactive)	-0.56 (inactive)	0.512 (inactive)	-1.36 (inactive)	2.35	-0.409 (inactive)	0.18 (inactive)	0.343
CCOC(=O)[C@H](Cc1ccccc1)NC(=O)CCC1CC(OC(=O)NCCc2ccc(F)cc2)CC2(CCCC(COC(=O)NCCCN3CCCC3=O)O2)O1 (stereo not given in full)	0.126	-1.04 (inactive)	-1.68 (inactive)	-0.165 (inactive)	0.0137 (inactive)	0.625	-0.206	0.144	0.321	0.733	0.141 (inactive)	-0.105	-1.36 (inactive)	-0.861 (inactive)	-0.0494 (inactive)	-0.445 (inactive)	0.94	-0.232 (inactive)	0.192 (inactive)	-1.09
CCCNC(=O)OC[C@H]1O[C@H](CCON=C(C)CCN2CCc3nc(CC)c(CC)cc3C2)C=C[C@@H]1Oc1ccc(OC)cc1	-0.0552	-2.1 (inactive)	-0.546 (inactive)	10.3 (active)	0.82 (inactive)	0.333	-0.0405	0.686	0.481	0.391	-0.611 (inactive)	-0.0949	8.46 (active)	1.12 (inactive)	1.66 (inactive)	0.539 (inactive)	0.58	-3.19 (inactive)	-1.7 (inactive)	-3.32
